# Measured values as given in the supplement of paper PMC11150407.
# Where a name gives a salt, the structure may show the parent alone. Screen size: about 2,100 compounds; about 180 (8.6%) showed an effect of 50% or more. This excerpt belongs to a sample that is enriched for strong results.
# Tested on: MOLM1 and UCSD/AML1 (averaged)
# Assay: cell viability relative to DMSO control (POC); higher = less growth inhibition
# Conditions: 1 µM; 72 h
# Experimental: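 Primary viability screen in the 3q26 EVI1-high AML cell lines MOLM1 and UCSD/AML1 (1.5e3 cells/well, 384-well), compounds at 1 uM for 72 h. ATP CellTiter-Glo read-out given as percent of viable cells over DMSO control (POC), averaged over duplicates. DMSO was the negative control and 5 uM etoposide the positive control. This mapping covers the MicroSource Spectrum and Selleck anticancer libraries (drug names).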
row,SMILES,cell viability
1,CC(=O)O[C@H]1CC[C@]2(C)C(C[C@@H](OC(C)=O)[C@]3(C)C4=CC(=O)O[C@H](c5ccoc5)[C@@]4(C)CCC23)C1(C)C (stereo partly drawn) [3-DEOXO-3beta-ACETOXYDEOXYDIHYDROGEDUNIN],92.3%
2,CC(C)c1cc(-c2n[nH]c(=O)n2-c2ccc3c(ccn3C)c2)c(O)cc1O [Ganetespib (STA-9090)],2.49%
3,CC(=O)O[C@H]1C[C@@H](O)C(C)(C)[C@@H]2C[C@@H](OC(C)=O)[C@]3(C)[C@H](CC[C@@]4(C)[C@@H](c5ccoc5)OC(=O)[C@H]5O[C@@]534)[C@@]12C,104%
4,O=c1cc(-c2ccccc2)oc2cc(O)c(O)cc12,96.6%
5,COc1cc(Nc2ncc3c(n2)-c2ccc(Cl)cc2C(c2c(F)cccc2OC)=NC3)ccc1C(=O)O [MLN8237 (Alisertib)],49.6%
6,C=C1[C@H]2CC[C@@]3(C)[C@H](c4ccoc4)OC(=O)C[C@]13O[C@H]1C[C@H](O)C(C)(C)[C@H](CC(=O)OC)[C@]12C [3-DEOXY-3beta-HYDROXYANGOLENSIC ACID METHYL ESTER],97.7%
7,C[C@@H]1CC[C@@]2(OC1)O[C@H]1C[C@H]3[C@@H]4CC=C5C[C@@H](O)CC[C@]5(C)[C@H]4CC[C@]3(C)[C@H]1[C@@H]2C,93.7%
8,O=c1cc(-c2ccc(O)cc2)oc2cc(O[C@@H]3O[C@H](CO)[C@@H](O)[C@H](O)[C@H]3O)cc(O)c12,104%
9,O=C(O)c1cc2ccccc2[nH]1,118%
10,O=C(O)CCc1nc(-c2ccccc2)c(-c2ccccc2)o1,45.5%
11,O=C(O)CCCc1ccccc1,90.8%
12,O=C(O)CCC(=O)c1ccc(-c2ccccc2)cc1,93.4%
13,C[C@]1(O)C[C@@H](c2nc(-c3ccc4ccc(-c5ccccc5)nc4c3)c3c(N)nccn32)C1 [OSI-906 (Linsitinib)],100%
14,O=C(Nc1cccc(Cl)c1)Nc1ncc(CCNc2ncnc3ccsc23)s1 [SNS-314 Mesylate],60%
15,CC1(C)[C@@H](O[C@H]2O[C@H](C(=O)O)[C@@H](O)[C@H](O)[C@H]2O[C@@H]2O[C@H](C(=O)O)[C@@H](O)[C@H](O)[C@H]2O)CC[C@]2(C)[C@H]3C(=O)C=C4[C@@H]5C[C@@](C)(C(=O)O)CC[C@]5(C)CC[C@@]4(C)[C@]3(C)CC[C@@H]12,96.4%
16,COc1cc(/C=C/C(=O)O)cc(OC)c1OC,118%
17,COc1cc([C@@H]2c3cc4c(cc3[C@@H](O[C@@H]3O[C@@H]5CO[C@@H](c6cccs6)O[C@H]5[C@H](O)[C@H]3O)[C@H]3COC(=O)[C@H]23)OCO4)cc(OC)c1O [Teniposide (Vumon)],12.4%
18,COc1cc([C@@H]2c3cc4c(cc3[C@@H](O[C@@H]3O[C@@H]5CO[C@@H](c6cccs6)O[C@H]5[C@H](O)[C@H]3O)[C@H]3COC(=O)[C@H]23)OCO4)cc(OC)c1O,27.5%
19,COc1cc([C@@H]2c3cc4c(cc3[C@@H](O[C@@H]3O[C@@H]5CO[C@@H](C)O[C@H]5[C@H](O)[C@H]3O)[C@H]3COC(=O)[C@H]23)OCO4)cc(OC)c1O,59.4%
20,C[C@@H]1CC[C@@]2(OC1)O[C@H]1C[C@H]3[C@@H]4CC[C@H]5C[C@@H](O)CC[C@]5(C)[C@H]4CC[C@]3(C)[C@H]1[C@@H]2C,97.1%
21,CCC[C@H](NC(=O)/C(C#N)=C/c1cccc(Br)n1)c1ccccc1,57.8%

row,SMILES,cell viability
1,COc1ccc(C=CC(=O)O)cc1OC,106%
2,CC(=O)c1c(O)cc(O)cc1O,106%
3,O=C(O)C(=O)O.[NH-]C1CCCCC1[NH-].[Pt+2] (stereo unspecified) [Oxaliplatin (Eloxatin)],41.3%
4,O=C(NC1CCCCC1)NC1CCCCC1,120%
5,CC(C)=CCOc1cc2oc(=O)ccc2cc1O,98%
6,O=c1cc(-c2cc(O)c(O)c(O)c2)oc2cc(O)cc(O)c12,106%
7,COC(=O)C[C@H]1C2(C)CC34OC5(C)O[C@@]6([C@H](OC(C)=O)C(OC(C)=O)[C@]7(C)C(/C(=C(/O)C(C)C)C(=O)O[C@H]7c7ccoc7)[C@@]6(O5)[C@H](OC(C)=O)[C@@]3(O)C2OC(=O)C(C)C)[C@]14C (stereo partly specified),102%
8,O=C(O)CCC(=O)OC[C@@H](NC(=O)C(Cl)Cl)[C@H](O)c1ccc([N+](=O)[O-])cc1,40.2%
9,CCCCCCCCCCCCCCCC(=O)OC[C@@H](NC(=O)C(Cl)Cl)[C@H](O)c1ccc([N+](=O)[O-])cc1,96.2%
10,O=C(N[C@H](CO)[C@H](O)c1ccc([N+](=O)[O-])cc1)C(Cl)Cl,101%
11,C[C@@H]1CC[C@@]23CCC4(C)[C@@](C=CC5[C@@]6(C)CCC(=O)C(C)(C)C6CC[C@]54C)(OC2=O)C3[C@H]1C (stereo partly specified),95.6%
12,Oc1cc(O)c2c(c1)O[C@H](c1cc(O)c(O)c(O)c1)[C@H](O)C2,97.9%
13,COc1ccc2c(c1)OC[C@@H](Cc1ccc(OC)c(OC)c1)[C@@H]2O,82.3%
14,CCCCCC/C=C\CCCCCCCc1cccc(O)c1C(=O)O,81.2%
15,CC(=O)O[C@H]1CC[C@@]2(C)[C@H](CC[C@@H]3[C@@H]2CC[C@]2(C)[C@@H]4[C@H](C[C@@H]32)O[C@]2(CC[C@@H](C)CO2)[C@H]4C)C1,94.2%
16,C=CCNC1=C2C[C@@H](C)C[C@H](OC)[C@H](O)[C@@H](C)/C=C(\C)[C@H](OC(N)=O)[C@@H](OC)/C=C\C=C(/C)C(=O)NC(=CC1=O)C2=O [17-AAG (Tanespimycin)],29.1%
17,COC1=C2C[C@@H](C)C[C@H](OC)[C@H](O)[C@@H](C)/C=C(\C)[C@H](OC(N)=O)[C@@H](OC)/C=C\C=C(/C)C(=O)NC(=CC1=O)C2=O [Geldanamycin],0.865%
18,CO[C@H]1/C=C\C=C(/C)C(=O)NC2=CC(=O)C(NCCN(C)C)=C(C[C@@H](C)C[C@H](OC)[C@H](O)[C@@H](C)/C=C(\C)[C@@H]1OC(N)=O)C2=O [17-DMAG HCl (Alvespimycin)],2.31%
19,C=C1[C@@H]([C@@]2(C)C=CC(=O)C(C)(C)[C@@H]2CC(=O)OC)CC[C@@]2(C)[C@H](c3ccoc3)OC(=O)[C@H]3O[C@]132,102%
20,COC1=CC(=O)C=C(OC)C1=O,91.5%
